Calls of active or inactive are those of the source. Rule for the calls: active = hit-call score of the fitted dose curve at least 0.9, where 1 is the maximum; inactive = score below 0.9.
Experiments:
[1] = Tanguay_ZF_120hpf_CRAN: Oregon State University Tanguay Lab 120 Hour Post-fertilization zebrafish Assay for Craniofacial Malformation (AID 2284397)
In short: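 Scoring of craniofacial malformation as a binary endpoint was done at 120 hpf by brightfield microscopy and was not done in dead embryos. Exposure was static, starting at 6 hpf, in dechorionated wild-type embryos held singly at 28C with 0.64% DMSO final.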

[2] = Tanguay_ZF_120hpf_AXIS: Oregon State University Tanguay Lab 120 Hour Post-fertilization zebrafish Assay for Axial Malformation (AID 2284398)
In short: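 Scoring was binary (present or absent) for body-axis defects, judged by brightfield imaging at 120 hpf in surviving larvae. Exposure was static at 28C from 6 hpf in chorion-free 5D wild-type embryos, with 0.64% DMSO vehicle.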

[3] = Tanguay_ZF_120hpf_EDEM: Oregon State University Tanguay Lab 120 Hour Post-fertilization zebrafish Assay for Edema Malformation (AID 2284400)
In short: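 Edema recorded as a binary endpoint under brightfield at 120 hpf, excluding embryos that died. Exposure was static, sealed, 28C, from 6 hpf in dechorionated wild-type larvae, final DMSO 0.64%, DMSO as baseline.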

[4] = Tanguay_ZF_120hpf_MUSC: Oregon State University Tanguay Lab 120 Hour Post-fertilization zebrafish Assay for Muscle Malformation (AID 2284401)
In short: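 Scored as a binary brightfield endpoint at 120 hpf, fitted versus DMSO. Single dechorionated wild-type (Tropical 5D) zebrafish embryos per well, statically exposed at 28C from 6 hpf onward with final DMSO 0.64%.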

[5] = Tanguay_ZF_120hpf_BRN: Oregon State University Tanguay Lab 120 Hour Post-fertilization zebrafish Assay for Brain Region Malformation (AID 2284402)
In short: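 Binary brightfield scoring of brain malformation at 120 hpf in 5D wild-type larvae, chorion removed with pronase at 4 hpf. Static exposure began at 6 hpf, 28C, sealed plates, DMSO 0.64% (vol/vol) as vehicle baseline.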

[6] = Tanguay_ZF_120hpf_TCHR: Oregon State University Tanguay Lab 120 Hour Post-fertilization zebrafish Assay for Touch Responsive (AID 2284403)
In short: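 Binary touch-response calls are made at 120 hpf in 5D wild-type zebrafish larvae. These larvae were dechorionated with pronase and exposed singly from 6 hpf in sealed, dark plates at 28 °C with 0.64% DMSO final; dead embryos are excluded.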

[7] = CCTE_Padilla_ZF_Score.Craniofacial: CCTE's 144 Hour Post-fertilization zebrafish Assay Score for Craniofacial Malformation, Padilla Lab (AID 2284405)
In short: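 Craniofacial defects were scored at 6 dpf by two blinded observers using stereomicroscopy. Exposure of wild-type embryos began at 6–8 hpf in sealed wells of 10% Hanks' solution at 26C, with chemical removed by rinsing at 5 dpf.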

[8] = CCTE_Padilla_ZF_Score.Edema: CCTE's 144 Hour Post-fertilization zebrafish Assay Score for Edema Malformation, Padilla Lab (AID 2284406)
In short: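 Edema scored at 6 dpf by two blinded observers under a stereo microscope, in single outbred wild-type larvae exposed from 6-8 hpf in sealed wells (Hanks', 26C, 14:10 h light) and chemical-free after a 5 dpf rinse.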

[9] = CCTE_Padilla_ZF_Score.Spine: CCTE's 144 Hour Post-fertilization zebrafish Assay Score for Spine Malformation, Padilla Lab (AID 2284407)
In short: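 Spine malformation scored at 6 dpf by two independent blinded observers under stereomicroscope, after static sealed exposure from 6–8 hpf at 26C in Hanks' solution with rinse on 5 dpf. Positive-direction fit against DMSO control.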

[10] = CCTE_Padilla_ZF_Score.Swim_bladder: CCTE's 144 Hour Post-fertilization zebrafish Assay Score for Swim Bladder Malformation, Padilla Lab (AID 2284408)
In short: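 Swim bladder inflation scored at 6 dpf by two blinded observers under a stereo microscope. Exposure ran from 6–8 hpf in sealed wells of 10% Hanks' at 26C, with rinsing at 5 dpf; DMSO served as baseline.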

Measured: AC50

O=C(O)C=CC(F)(C(F)(F)F)C(F)(F)F
inactive: all assays above

CC(O)C(F)(F)C(F)(F)F (stereo not given)
inactive: all assays above

COC(=O)C(F)(F)C(F)(F)OC(F)(C(F)(F)F)C(F)(F)OC(F)=C(F)F (stereo not given)
inactive: all assays above

O=C(O)C(F)(F)OC(F)(F)C(F)(F)OC(F)(F)F
inactive: all assays above

OCC(F)(F)OC(F)(F)C(F)(F)OC(F)(F)C(F)(F)OC(F)(F)CO
active: [1] 28.9 µM | [2] 36.7 µM | [3] 28.9 µM | [4] 36.7 µM
inactive: all other assays above

O=C(O)C(F)(OC(F)(F)C(F)(F)C(F)(F)F)C(F)(F)F (stereo not given)
inactive: all assays above

NC(=O)C(F)(F)C(F)(F)F
inactive: all assays above

C=CC(=O)OCC(F)(F)C(F)F
active: [2] 54.6 µM | [4] 54.6 µM | [8] 8.88 µM
inactive: all other assays above

OCC(F)(F)OC(F)(F)C(F)(F)OC(F)(F)CO
inactive: all assays above

FC(F)(F)C(F)(C(F)(F)F)C(F)(F)C(F)(F)CC1CO1 (stereo not given)
inactive: all assays above

O=S(=O)(F)C(F)(F)C(F)(F)C(F)(F)C(F)(F)C(F)(F)C(F)(F)C(F)(F)C(F)(F)F
inactive: all assays above

OCC(F)(F)OC(F)(F)C(F)(F)OC(F)(F)C(F)(F)OC(F)(F)F
active: [7] 20.2 µM | [8] 73.7 µM | [10] 27.5 µM
inactive: all other assays above

O=C(O)C(F)(F)C(F)(F)C(=O)O
inactive: all assays above

O=C(O)C(F)(F)OC(F)(F)C(F)(F)OC(F)(F)C(=O)O
inactive: all assays above
